Several values for one entry are separate records, joined by “and”; a condition that tells them apart may be missing. Identical values can stand only once. Hit rate of the full screen: of about 5,500 compounds, about 2,000 (36%) were called active. Not shown: some 18% with an inconclusive outcome. No stated cut-off is given here; in the data, active means normalized growth mostly below about 0.91 (no sharp cut-off); inconclusive means no clear call, values can overlap the other calls; inactive means mostly above about 0.92. The list shows a part of the results.
Assay: chemical genetic growth profiling, strain panel (AID 1159580);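 further: tested at 20 µM; growth read once vehicle control cultures reached saturation at 30 °C; 1 = growth at the plate median or of vehicle wells; lower values mean less growth of the strain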
Settings: S. cerevisiae deletion strains, growth OD

Measured: normalized growth

N[C@@H](CCC(=O)N[C@@H](CS)C(=O)NCC(=O)O)C(=O)O
inactive: locus YAL021C, strain ccr4, hits give low values 1 | locus YAL026C, strain drs2, hits give low values 1.04 | locus YAL030W, strain snc1, hits give low values 0.986 | locus YBL061C, strain skt5, hits give low values 1.01 | locus YBR009C, strain hhf1, hits give low values 0.988 | locus YBR021W, strain FUR4, hits give low values 1.05 | locus YBR023C, strain chs3, hits give low values 1.01 | locus YBR171W, strain sec66, hits give low values 0.981 | locus YBR229C, strain ROT2, hits give low values 1.01 | locus YBR231C, strain swc5, hits give low values 0.972 | locus YBR279W, strain paf1, hits give low values 1 | locus YCL011C, strain gbp2, hits give low values 1.01 | locus YCL016C, strain dcc1, hits give low values 1.02 | locus YCL029C, strain bik1, hits give low values 0.998 | locus YCL061C, strain MRC1, hits give low values 0.99 | locus YCL069W, strain vba3, hits give low values 1.01 | locus YCR088W, strain abp1, hits give low values 0.998 | locus YDL005C, strain med2, hits give low values 0.985 | locus YDL035C, strain GPR1, hits give low values 1.01 | locus YDL040C, strain nat1, hits give low values 0.989 | locus YDL074C, strain BRE1, hits give low values 0.987 | locus YDL101C, strain DUN1, hits give low values 0.991 | locus YDL185W, strain tfp1, hits give low values 0.947 | locus YDL192W, strain arf1, hits give low values 0.988 | locus YDR001C, strain nth1, hits give low values 0.993 | locus YDR069C, strain doa4, hits give low values 0.975 | locus YDR101C, strain arx1, hits give low values 0.992 | locus YDR137W, strain rgp1, hits give low values 1.03 | locus YDR159W, strain sac3, hits give low values 0.943 | locus YDR162C, strain NBP2, hits give low values 0.998 | locus YDR195W, strain ref2 0.927 | locus YDR297W, strain sur2, hits give low values 0.984 | locus YDR318W, strain mcm21, hits give low values 0.993 | locus YDR334W, strain swr1, hits give low values 0.998 | locus YDR335W, strain msn5, hits give low values 0.987 | locus YDR388W, hits give low values 0.998 | locus YDR392W, strain spt3, hits give low values 1 | locus YDR502C, strain sam2, hits give low values 0.987 | locus YEL003W, strain gim4, hits give low values 0.992 | locus YEL037C, strain rad23, hits give low values 0.995 | locus YEL061C, strain CIN8 (second series), hits give low values 0.996 | locus YEL061C, strain CIN8, hits give low values 0.991 | locus YER015W, strain faa2, hits give low values 1 | locus YER016W, strain bim1, hits give low values 1.02 | locus YER110C, hits give low values 0.971 | locus YER111C, strain swi4, hits give low values 1.01 | locus YER155C, strain BEM2 (second series), hits give low values 0.963 | locus YER155C, strain BEM2, hits give low values 0.998 | locus YER167W, strain BCK2, hits give low values 1 | locus YFR010W, strain ubp6, hits give low values 1 | locus YGL078C, strain dbp3, hits give low values 0.99 | locus YGL086W, strain mad1, hits give low values 0.987 | locus YGL167C, strain pmr1, hits give low values 0.988 | locus YGL173C, strain kem1, hits give low values 0.977 | locus YGL227W, strain vid30, hits give low values 0.992 | locus YGL240W, strain doc1, hits give low values 0.973 | locus YGL248W, strain PDE1, hits give low values 0.999 | locus YGL253W, strain hxk2, hits give low values 1.02 | locus YGR135W, strain pre9, hits give low values 0.978 | locus YGR252W, strain gcn5, hits give low values 0.995 | locus YHR013C, strain ard1, hits give low values 0.996 | locus YHR027C, strain rpn1, hits give low values 1.01 | locus YHR030C, strain SLT2, hits give low values 0.992 and 0.922 | locus YHR079C, strain IRE1 (second series), hits give low values 0.985 | locus YHR079C, strain IRE1, hits give low values 0.928 | locus YHR094C, strain hxt1, hits give low values 0.996 | locus YHR129C, strain ARP1, hits give low values 1 | locus YHR142W, strain chs7, hits give low values 1.03 | locus YHR200W, strain rpn10, hits give low values 0.981 | locus YIL066C, strain RNR3, hits give low values 1.01 | locus YIL073C, strain SPO22, hits give low values 0.952 | locus YIL125W, strain kgd1, hits give low values 0.996 | locus YIR030C, strain dcg1, hits give low values 0.991 | locus YJL092W, strain hpr5, hits give low values 0.998 | locus YJL095W, strain BCK1 (second series), hits give low values 1.01 | locus YJL095W, strain BCK1, hits give low values 0.97 and 1.03 | locus YJL115W, strain asf1, hits give low values 0.972 | locus YJL129C, strain trk1, hits give low values 0.975 | locus YJL134W, strain LCB3, hits give low values 0.995 | locus YJL154C, strain vps35, hits give low values 0.998 | locus YJL164C, strain tpk1, hits give low values 1.01 | locus YJL166W, strain qcr8, hits give low values 0.973 | locus YJL168C, strain set2, hits give low values 0.994 | locus YJL187C, strain SWE1 (second series), hits give low values 0.987 | locus YJR043C, strain POL32, hits give low values 0.992 | locus YJR066W, strain TOR1, hits give low values 0.923

Source: PubChem BioAssay AID1159580 (chemical genetic matrix, 2015)
